# HPGD inh: qHTS Assay for Inhibitors of HPGD (15-Hydroxyprostaglandin Dehydrogenase); 15-hydroxyprostaglandin dehydrogenase [NAD(+)] (Homo sapiens), P15428; purified HPGD, NADH fluorescence kinetic, PGE2 substrate; Potency, µM, for inactives: at the highest dose activity change, negative = inhibition, hits mostly inhibitors; hit rate 4.3% among 150,000; also: potency is read from the fitted curve at half-maximal effect
#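 20 nM HPGD preincubated 15 min at room temperature with compound in 50 mM Tris-HCl pH 8, 0.01% Tween 20. Started with 1 mM NAD+ and 30 uM prostaglandin E2; NADH fluorescence (360/450 nm) read 5 times over 30-s intervals, last minus first.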
# ALDH1A1 block: qHTS Assay for Inhibitors of Aldehyde Dehydrogenase 1 (ALDH1A1); hit rate 7.3% among 220,000; AID 1030, 2008; Purified ALDH1A1, NADH fluorescence, propionaldehyde substrate; Potency, µM (doses to about 75.3 µM), for the others: at the highest dose activity, negative = inhibition, most hits filed as inhibitors;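 also: potency is read from the fitted curve at half-maximal effect; plate controls were no enzyme wells and a reference inhibitor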
# Target sequence (P00352 whole entry, looked up): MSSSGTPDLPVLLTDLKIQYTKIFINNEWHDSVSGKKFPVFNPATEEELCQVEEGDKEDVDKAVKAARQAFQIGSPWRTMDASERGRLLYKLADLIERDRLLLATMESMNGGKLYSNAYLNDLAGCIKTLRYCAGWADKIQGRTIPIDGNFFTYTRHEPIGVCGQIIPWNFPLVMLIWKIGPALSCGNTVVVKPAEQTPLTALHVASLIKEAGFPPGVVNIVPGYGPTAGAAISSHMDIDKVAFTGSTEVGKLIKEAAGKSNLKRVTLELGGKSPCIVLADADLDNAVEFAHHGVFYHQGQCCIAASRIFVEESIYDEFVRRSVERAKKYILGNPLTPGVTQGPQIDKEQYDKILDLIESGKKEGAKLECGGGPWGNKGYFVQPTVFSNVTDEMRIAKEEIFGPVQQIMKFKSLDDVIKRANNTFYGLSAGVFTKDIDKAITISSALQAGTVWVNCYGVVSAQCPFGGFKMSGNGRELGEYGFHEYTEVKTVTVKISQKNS
# ALOX12 inhib: qHTS Assay for Inhibitors of 12-hLO (12-human lipoxygenase); hit rate 0.12% among 150,000; Potency, µM (series often up to 57.1 µM), for inactives: top-dose activity change, negative = inhibition, actives largely listed as inhibitors; Polyunsaturated fatty acid lipoxygenase ALOX12 (Homo sapiens), P18054; AID 1452, 2008; purified 12-hLO, xylenol orange hydroperoxide absorbance; active = well fitted curve in the direction sought with a large enough effect; inconclusive = small, poorly fitted or top-dose-only effect, or another doubt; inactive = no such curve, though single readings can be large; an effect the other way counts as inactive or inconclusive; also: potency is read from the fitted curve at half-maximal effect; nearly all actives have a fitted effect of over 55% in size
#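 Purified human 12hLO (150 nM), preincubated 15 min with compound, then 40 uM arachidonic acid for 30 min, room temperature, Hepes pH 7.0 with 0.01% Triton X-100. Hydroperoxide detected by ferrous iron/xylenol orange; 573/405 nm absorbance ratio gives reaction progress.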
# IMPase cell inh: qHTS Assay for Identifying the Cell-Membrane Permeable IMPase Inhibitors; Inositol monophosphatase 1 (Rattus norvegicus), P97697; inhibition (IP1 accumulation), % at 46.1 µM; AID 901, 2007; CHO-M1 cells, IP1 accumulation, HTRF TR-FRET ratio; 120,000 tested, under 10 active; active = well fitted curve in the direction sought with a large enough effect in the signal ratio, not every such curve was filed as active; inconclusive = small, poorly fitted or top-dose-only effect, or a change in a side signal; inactive = no such curve, though single readings can be large or run the other way; the % refers to the signal ratio;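 also: cells stimulated with carbachol in lithium chloride buffer; plate controls were DMSO basal wells for no effect and reference inhibitor wells for full effect; higher means more IMPase inhibition seen as more IP1 and lower FRET ratio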
# Target sequence (P97697 whole entry, looked up): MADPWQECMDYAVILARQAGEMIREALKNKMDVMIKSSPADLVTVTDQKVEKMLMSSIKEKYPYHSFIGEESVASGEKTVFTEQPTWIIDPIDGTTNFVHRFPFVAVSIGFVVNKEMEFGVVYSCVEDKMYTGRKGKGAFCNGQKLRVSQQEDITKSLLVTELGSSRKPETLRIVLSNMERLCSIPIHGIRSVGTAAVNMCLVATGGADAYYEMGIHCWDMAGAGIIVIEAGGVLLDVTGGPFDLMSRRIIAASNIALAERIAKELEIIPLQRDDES
#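 The IP-One HTRF competitive assay in carbachol-stimulated CHO-M1 cells quantifies cellular IP1. Compounds spanned up to 46 uM final, and activity is expressed as AC50 from concentration-response fits of the ratio and donor data.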
# PNC inhibitor: High Content Assay for Compounds that inhibit the Assembly of the Perinucleolar Compartment; activity change (PNC), negative = inhibition, % at 10 µM; PC3M PTB-GFP, PNC prevalence imaging, 16 h; hits give low values; AID 2417, 2010; hit rate 3.1% among 140,000;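 active = readout at or below -70, meaning at least 70% loss of cells showing the perinucleolar compartment, a nuclear body marking cancer cells; inconclusive = readout between -30 and a set limit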;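 also: plate controls were DMSO wells for no effect and camptothecin positive control wells for full effect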
#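 PC3M cells stably expressing PTB-GFP, 750–1000 cells/well, treated 16 h at 37 °C with compound (23 nl of library stock), in duplicate. After paraformaldehyde fixation and Hoechst stain, imaged at 20x; PNC prevalence scored by image analysis.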
# IMPase Li cell: qHTS Assay for Identifying the Cell-Membrane Permeable IMPase Inhibitors: Potentiation with Lithium; CHO-M1 cells, IP1 TR-FRET (IP-One), carbachol + lithium; Potency, µM (doses to about 59.4 µM), inactives show at the highest dose activity, negative = IMPase inhibition, actives largely listed as inhibitors; hit rate 0.35% among 210,000; AID 1457, 2008; active = well fitted curve in the direction sought with a large enough effect; inconclusive = small, poorly fitted or top-dose-only effect, or another doubt; inactive = no such curve, though single readings can be large; an effect the other way counts as inactive or inconclusive;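 also: IP1 builds up when IMPase is blocked and the TR-FRET signal falls; potency is read from the fitted curve at half-maximal effect; plate controls were basal vehicle for no effect and high inhibitor control for full effect; nearly all actives have a fitted effect of over 50% in size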
#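 IP1 accumulation measured by competitive TR-FRET in lysed CHO-M1 cells after 30 min compound exposure at 37C, with a small lithium addition to potentiate weak responses. Hill-equation AC50 from ratio and donor-channel data.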
# * marks the source's active call; other numbers are inactive results; u = inconclusive; x = no result given; ! = not confirmed by another sample; [ ] = another dose, or the depositor's remark. Sampled rows, rich in hits. Any-hit rate of the full collection: about 11%. Unless noted, calls follow the shape of the dose curve; as a rule, active = well fitted inhibition curve with a large enough effect (not every such curve was filed as active); inconclusive = small, poorly fitted or top-dose-only effect, or another doubt; inactive = no such curve, though single readings can be large or run the other way. Unless noted, % is scaled to controls: 0 for no effect and ±100 for the full control effect.
SMILES,HPGD inh,ALDH1A1 block,ALOX12 inhib,IMPase cell inh,PNC inhibitor,IMPase Li cell
CSc1ncc(/C=C2/C(=O)NC(=O)N(C3CCCCC3)C2=O)cn1,u,4%,-15%,6,u,2%[38.3 µM]
CC(C)N1CCN(Cc2cccc([N+](=O)[O-])c2)CC1,x,3.5µM*,x,x,x,14%
O=C1c2ccccc2C(=O)N1SC1CCCCC1,2.2µM*,1.4µM*,u,5,51,2%[38.3 µM]
C=C(Cl)CCl,-2%,20µM*,-3%,x,x,-11%
CC(C)Br,-3%,10%,-3%,x,x,9%
Cc1cc(C)nc(/N=C/c2c(O)n(C)c(=O)n(C)c2=O)n1,-4%,u,-2%,-2,-4,3%[38.3 µM]
Cc1ccc(-n2c(O)c(C=NC3CCCC3)c(=O)[nH]c2=O)c(C)c1,-3%,-2%,-1%,2,39,-1%[38.3 µM]
Cc1ccc2c(c1)N(CCC(=O)N1CCC3(CC1)OCCO3)C(=O)CO2,-13%,10µM*,-4%,3,4,3%
CCCCCCCCCCCCCC(=O)O[C@@H]1[C@@H](C)[C@@]2(O)[C@H](C=C(CO)C[C@]3(O)C(=O)C(C)=C[C@@H]23)[C@@H]2C(C)(C)C12OC(C)=O (some centres undefined),x,-2%,x,x,x,4%
O=c1[nH]c(=O)n(Cc2ccc(F)cc2)c(O)c1C=NCc1cccnc1,16µM*,-7%,-6%,4,u,2%[38.3 µM]
C[C@H]1COC2=C1C(=O)C(=O)c1c2ccc2c1CCCC2(C)C,x,13µM*,x,x,x,4%
Cc1nn(Cc2ccccc2)c(C)c1C(=O)OCC(=O)NCc1ccco1,-10%,15%,9%,6,-12,-1%[38.3 µM]
CC(C)C(=O)CP(=O)(O)O,-10%,-6%[13.5 µM],-1%[11.4 µM],x,x,-2%
CCC1CN(C)CCC1(OC(C)=O)c1ccccc1 (centres undefined),2%,-14%,8%,8,-1,3%
NNc1ccccc1,-2%,-14%,-1%[0.00818 µM],x,x,5%
O=C(O)c1cccc([As]=[As]c2cccc(C(=O)O)c2)c1 (centres undefined),-3%,-7%[13.5 µM],-4%[11.4 µM],x,x,-1%
CC(=O)c1cccc(OCC(O)CN2CC=C(c3ccccc3)CC2)c1 (centres undefined),-8%,22µM*,2%,6,-8,-9%[38.3 µM]
Cc1ccc(N2C(=O)NC(=O)/C(=C/c3ccc(OC(=O)c4cccs4)cc3)C2=O)cc1,28µM*,u,-8%,-3,57,13%[38.3 µM]
Oc1ccc(Cl)cc1Sc1cc(Cl)ccc1O,2.5µM*,u,-28%[11.4 µM],x,x,-5%
CCCCN1CCC(O)(c2ccccc2)C(C(=O)c2ccccc2)C1 (centres undefined),-22%,0.11µM*,5%,u,34,27%
O=C(c1cc2ccccn2n1)N1CCC2(CC1)OCCO2,-11%,u,1%,-8,u,-10%[38.3 µM]
Cc1ccc(N2C(=O)NC(=O)/C(=C/c3ccc(-c4ccc(C(=O)O)c(Cl)c4)o3)C2=O)cc1,x,u,x,x,x,-29%
Cc1ccc(-c2cn3c(=S)[nH]nc3s2)cc1,28µM*,u,u,5,19,10%[38.3 µM]
COC(=O)[C@@H]1c2cc3c(c(O)c2[C@@H](O)C[C@]1(C)O)C(=O)c1c(O)cc2c(c1C3=O)O[C@H]1O[C@@]2(C)[C@@H](O)[C@H](N(C)C)[C@H]1O,u,u,-1%[11.4 µM],x,x,-5%
Cc1ccc(C)c(Cn2c(C(=O)O)c(C=O)c3ccccc32)c1,x,19µM*,x,x,x,5%
SMILES,HPGD inh,ALDH1A1 block,ALOX12 inhib,IMPase cell inh,PNC inhibitor,IMPase Li cell
C=CCN1C(=O)NC(=O)/C(=C/c2ccc(OC)c(CSc3ccccn3)c2)C1=O,28µM*,13µM*,4%,1,83,-4%[38.3 µM]
O=C(C[C@H](c1ccccc1)c1c(O)c2ccccc2oc1=O)c1ccccc1,-5%,2%[13.5 µM],-4%[11.4 µM],x,x,5%
COC(=O)CSc1n[nH]c(=S)s1,40µM*,11µM*,-2%,x,17,-1%
Cc1ccc(Cn2ccc(NC(=O)c3cc(-c4ccco4)on3)n2)cc1,-14%,18µM*,-12%,u,u,-12%[38.3 µM]
CC(C)c1ccc(N2C(=O)NC(=O)/C(=C/c3cnc(-c4ccccc4)nc3)C2=O)cc1,13µM*,19µM*,-27%,2,-26,7%
O=C(/C=C/c1ccc2c(c1)OCO2)c1c(O)n(CCC2=CCCCC2)c(=O)[nH]c1=O,-19%,32µM*,-2%,4,44,6%
Nc1cc(Cl)ccc1O,10µM*,8.9µM*,20µM*,x,x,9%
Oc1cc2c(cc1O)[C@H]1c3ccccc3CNC1CC2 (some centres undefined),6.3µM*,u,x,x,x,9%
CCCCCCCCCCCCCCC[C@@H](O)[C@@H](N)COP(=O)(O)O,-9%,3%,3%,x,x,17%
Clc1ccc(N2C[C@H]3CC[C@@H](C2)N3)nn1,x,x,-10%,6,x,x
CCCCC/C=C\C/C=C\C/C=C\C/C=C\CCCC(=O)NCCCC(=O)O,-14%,-1%,-9%[0.00818 µM],x,x,-6%
COc1ccc2c(c1O)-c1cccc3c1[C@H](C2)N(C)CC3,x,x,-2%,3,x,x
COc1ccc(N/N=C/c2c(O)n(-c3cccc(C)c3)c(=O)[nH]c2=O)cc1,x,3.2µM*,x,x,x,12%
C/C(=N\Nc1ccccc1)c1c(O)n(C)c(=O)n(C)c1=O,-11%,25µM*,-9%,-5,u,21%
CCCCC/C=C\C/C=C\C/C=C\C/C=C\CCCC(=O)NC(C)C(=O)O (centres undefined),-6%,-4%,2%,x,x,14%
Cc1nnc(SCc2nc3ccccc3c(=O)n2-c2ccccc2Cl)n1N,-1%,25µM*,1%,-5,u,22%[38.3 µM]
C=C(C)c1ccccc1 (tested in a mixture with another compound),1%,1%[13.5 µM],1%[11.4 µM],x,x,0%
CCCCN1C(=O)NC(=O)/C(=C/c2cnc(SC)nc2)C1=O,20µM*,30%,-23%,2,5,1%[38.3 µM]
CCOC(=O)CC(NC(=O)C(Cc1ccc(N(CCCl)CCCl)cc1)NC(C)=O)C(=O)OCC (centres undefined),x,25µM*,x,x,x,16%
CCCCC/C=C\C/C=C\C/C=C\C/C=C\CCCC(=O)NCCO,-11%,10µM*!,4%[0.00818 µM],x,x,19%

# Screening data as filed in PubChem.
